The campaign covered roughly 340,000 compounds. About 6,200 (1.8%) were called active. Inconclusive results (about 10%) are left out. Calls come from the whole dose curve; as a rule, active = well fitted activation curve with a large enough effect; inconclusive = small, poorly fitted or top-dose-only effect; inactive = no such curve, though single readings can be large or run the other way. This excerpt belongs to a sample that is enriched for actives.
Experiment: A quantitative high throughput screen for small molecules that induce DNA re-replication in SW480 colon adenocarcinoma cells. For re-replication activation: % of control where 0% means no effect. Note: nearly all actives have a fitted effect of over 55% in size.
Conditions: Hoechst DNA content imaging, 48 h; series mostly up to 46.1 µM
Summary of the method: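 Readout is total intensity of Hoechst-stained nuclei, excited at 405 nm and collected at 500-530 nm. Compound treatment lasted 48 hr at 37 C in 5% CO2 before staining.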
Potency is the fitted concentration of half-maximal effect.

Potency, active:
CCc1ccc2c(c1)C1(NN=C(c3ccccc3)S1)C(=O)N2 (centres undefined) 10.3 µM, CC1(C)CC(=O)C(C2c3ccccc3S(=O)(=O)c3ccccc32)C(=O)C1 4.11 µM, COc1ccc(C(=O)c2c3ccc([N+](=O)[O-])cc3[n+]([O-])n2CCCN)cc1 18.4 µM, CS(=O)(=O)c1sc2nc(-c3ccccc3)cc(-c3ccccc3)c2c1N 11.2 µM, Oc1ccccc1C1=NN(c2ccccc2)C(c2ccccc2)C1 (centres undefined) 8.2 µM, CC12CCC(C(=O)N(NC(=O)c3ccccc3O)C1=O)C2(C)C (centres undefined) 20.6 µM, COc1ccc(Nc2cc(C)nc(-n3nc(C)cc3C)n2)cc1 7.31 µM, COC(=O)c1c(CCl)noc1C(=O)NC(C)C 20.6 µM, C#CCNC(=O)C1=C[C@@H](c2ccccc2)[C@H](CCCO)[C@@H](OCC)O1 23.1 µM, Cc1ccc(CCC(=O)Nc2ncc(Cc3cc(Cl)ccc3Cl)s2)o1 1.64 µM, CC(CN1CCCCC1)c1ccccc1 (centres undefined) 5.8 µM, Cc1cccn2c(=O)c3cc(C(=O)NCCN4CCOCC4)c(=N)n(Cc4cccnc4)c3nc12 4.11 µM, CCCn1nc(NC(=O)C(C)C)c2cc3cc(OC)ccc3nc21 9.2 µM

Potency, inactive:
Oc1ccccc1CN1CCN(C(c2ccccc2)c2ccccc2)CC1, CCN1CCC(O)(/C=C/c2ccc(C)cc2)C(C(=O)/C=C/c2ccc(C)cc2)C1 (centres undefined), CCCCN1CC(COc2ccccc2)Oc2cccc(F)c2S1(=O)=O (centres undefined), COc1ccccc1N1CCN(C(=O)c2cc(=O)c3cc(C)ccc3o2)CC1, COc1ccccc1NC(=O)N(O)C1(C#N)CCCCC1, Cc1cc(C)nc(N/N=C/c2ccncc2)n1, CCCCCCc1ccc(O)cc1O, CN(C)c1ccc(/C=N/Nc2cc(N3CCOCC3)nc(N3CCOCC3)n2)cc1, O=C(COc1ccccc1F)NNC(=O)c1cc(Br)ccc1Cl, Cc1cc(C)nc(Nc2cc([N+](=O)[O-])ccc2C)n1, CCOc1ccc2nc(NC(=O)CSc3nc4c(c(=O)n(C)c(=O)n4C)n3CC)sc2c1, CC1CCC(NC(=O)C2c3ccccc3C(=O)N2Cc2ccc3c(c2)OCO3)CC1 (centres undefined), COc1ccc(CCNC(=O)COc2cc(C)cc3oc(=O)c(C)c(C)c23)cc1OC, CC(C)(C)c1ccc(C(=O)NCc2ccco2)cc1, O=C(C(Cl)Cl)N1CCN(c2ccccn2)CC1, Oc1ccc(Br)cc1C=Nc1ccc2[nH]ncc2c1, COc1cccc(NC(=O)COC(=O)c2ccc3ccccc3n2)c1, CCC1([N+](=O)[O-])COC(c2ccc(C)cc2)OC1 (centres undefined), CCCn1nc(NS(=O)(=O)c2ccccc2)c2cc3cc(C)ccc3nc21, c1ccc(-n2nnnc2N2CCOCC2)cc1, Cn1c(NC(=O)c2ccccc2)nc2ccccc21, Cc1noc(C)c1NC(=O)Nc1ccc2c(c1)C(=O)N([C@H](C)CO)C[C@H](C)[C@@H](CN(C)C(=O)Nc1ccccc1)O2, CC(C)[C@@H](C(=O)OCC(=O)c1ccc2c(c1)NC(=O)CO2)N1C(=O)c2ccccc2C1=O, O=C1OC(Cc2ccccc2)C(c2ccccc2)C1=O (centres undefined), COc1ccc(C(=O)Nc2ccc(C3(C#N)CCCC3)cc2)cc1OC, CCC1(C)COC(c2ccc(OC)c(OC)c2)OC1 (centres undefined), COc1ccc(C(=O)N(C)Cc2ccc(OC)c(OC)c2OC)cc1S(=O)(=O)N1CCOCC1, COc1ccc(/C=N/NC(=O)c2cc(-c3cccc(C)c3)nc3ccccc23)cc1O, Cc1ccc(S(=O)(=O)N2CCCCC2)cc1C(=O)N(C)CC(=O)Nc1cccc(F)c1, CC(C)C[C@H]1CN([C@@H](CC(C)C)CN2CCC[C@@H]2CN2C(=O)C(=O)NC[C@@H]2Cc2ccccc2)C(=O)C(=O)N1CCc1ccccc1, Cc1ccc(S(=O)(=O)N2CCC(C(=O)N3CCCCCCC3)CC2)cc1, Cc1cc2c(cc1C)NC1(C[C@H]3CCC(=O)N4CC[C@@H](C1)[C@@H]34)C(=NC(C)(C)CC(C)(C)C)N2 (some centres undefined), CCOc1ccc(/C=C(/C#N)c2nnc(N3CCOCC3)n2-c2ccccc2)cc1OC, COc1ccc(OCc2cn3c(C)cc(C)nc3n2)cc1, O=C(COC(=O)c1c2c(nc3ccccc13)CCCC2)c1ccc(Br)s1, O=[N+]([O-])c1ccc(C=NN=Cc2ccc([N+](=O)[O-])cc2)cc1, CCN(C[C@H]1N[C@@](Cc2ccccc2)(C(=O)OC)[C@H]2C(=O)N(Cc3ccccc3)C(=O)[C@@H]12)C(=O)c1ccc(C)cc1, CCOC(=O)c1sc(NC(=O)CSc2nc(C)cc(C(F)(F)F)n2)c(C#N)c1C, N#Cc1c(-c2ccccc2)cc(-c2ccccc2)nc1SCC(=O)O, COc1cc(/C=N/NC(=O)c2cc(-c3ccccc3C)nc3ccccc23)cc(OC)c1O, COc1ccc(C(=O)COC(=O)CN2C(=O)C3CC=CCC3C2=O)c(OC)c1 (centres undefined), Nc1cc(=O)n(Cc2ccccc2)c(=O)n1Cc1ccccc1, O=C(COC(=O)CSc1ccccc1)Nc1ccc(F)cc1F, COc1ccc(-c2c(-c3ccc(OC)cc3O)nc(C)nc2C(F)(F)F)cc1, COc1ccc(OCCNC(=O)c2cc(C3CC3)nc3c2cnn3C(C)C)cc1, CCOc1cc(C(=O)N(Cc2ccccc2)c2ccc(C)cc2)ccc1OCC(=O)N1CCOCC1, O=C(NCCN1CCOCC1)c1cc(-c2cccs2)nc2ccccc12, CC(=O)Oc1ccccc1C1=NN(C(C)=O)C(c2ccccc2)C1 (centres undefined), COC(=O)C1=C(C)N(c2ccc(Br)cc2)C(=O)/C1=C\c1ccco1, CC1CN(C(=O)c2ccc([N+](=O)[O-])s2)CC(C)O1 (centres undefined)

re-replication activation, inactive:
CCC(CO)Oc1cc(NC(=O)c2cccc3ccccc23)c2ncn(C(C)C)c2c1 (centres undefined) -5.66% [at 9.22 µM]

From PubChem BioAssay AID624297 (National Center for Advancing Translational Sciences (NCATS), 2012)
